The target of the first test is PUM1 PUF domain R5-RGK (Homo sapiens, UniProt Q14671 828-1176, C1007R;R1008G;Q1011K). Kind of test: yeast three-hybrid, YBZ-1, SC-Leu-His + 0.5 mM 3-AT, 4 days. The note with it: tags: N-Gal4 AD-HA kept; label: inside an RPR1-promoter hybrid RNA with tandem MS2 sites; ssRNA. In outline:
(§1)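 The interaction score is the log change in how often each variant appears, from input to selection. Frequencies came from PCR-amplified, Illumina-sequenced repeat regions of Pumilio-1 PUF domain libraries grown in strain YBZ-1 (LexA–MS2 coat fusion, HIS3 reporter) alongside matching RNA elements. Input plates were SC-Leu and selection plates were SC-Leu-His + 0.5 mM 3-AT, each for four days, and the log2 calculation used a pseudocount of 1 where a variant was absent.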
Chain of PUM1 PUF domain R4-DHS (Q14671 828-1176 N971D/Q975S): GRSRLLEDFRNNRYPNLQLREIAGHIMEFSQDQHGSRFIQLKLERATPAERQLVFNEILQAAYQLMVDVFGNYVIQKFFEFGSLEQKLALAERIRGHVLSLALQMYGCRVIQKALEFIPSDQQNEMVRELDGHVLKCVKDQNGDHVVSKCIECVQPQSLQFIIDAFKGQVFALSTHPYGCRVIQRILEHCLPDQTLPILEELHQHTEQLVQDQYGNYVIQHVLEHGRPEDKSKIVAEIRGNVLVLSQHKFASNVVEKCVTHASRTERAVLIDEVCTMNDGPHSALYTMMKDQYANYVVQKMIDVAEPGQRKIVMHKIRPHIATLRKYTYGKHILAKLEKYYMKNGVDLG
Chain of PUM1 PUF domain R5-RGK (Q14671 828-1176 C1007R/R1008G/Q1011K): as the sequence (Q14671 828-1176 N971D/Q975S) above, with D144N, S148Q, C180R, R181G, Q184K counted along it
For the sequence “GGCUAGAACUAGUGGAUCCCCCGGCGCCCGGCGGCUCGAGCCCGGGUAAGUGUGAAUAGUCUGCAUGCCGCCGGGCGCCAUGCCUGCAGGUCGACUCUAGAAAACAUG”, the binding signal was 1.16 log2 enrichment (interaction score).
On to “GGCUAGAACUAGUGGAUCCCCCGGCGCCCGGCGGCUCGAGCCCGGGUAAGUGUCAAUAGUCUGCAUGCCGCCGGGCGCCAUGCCUGCAGGUCGACUCUAGAAAACAUG”, for which the binding signal was 2.71 log2 enrichment (interaction score).
The same measure, in the same setting: the figure for “GGCUAGAACUAGUGGAUCCCCCGGCGCCCGGCGGCUCGAGCCCGGGUAAGUGUUAAUAGUCUGCAUGCCGCCGGGCGCCAUGCCUGCAGGUCGACUCUAGAAAACAUG” is 3.44 log2 enrichment (interaction score).

A further test addresses PUM1 PUF domain R4-DHS (Homo sapiens, UniProt Q14671 828-1176, N971D;Q975S). The test is described as above. The settings on record: tags: N-Gal4 AD-HA kept; label: inside an RPR1-promoter hybrid RNA with tandem MS2 sites; ssRNA. In outline: as §1
As for “GGCUAGAACUAGUGGAUCCCCCGGCGCCCGGCGGCUCGAGCCCGGGUAAGUGUAAAUAGUCUGCAUGCCGCCGGGCGCCAUGCCUGCAGGUCGACUCUAGAAAACAUG”, the binding signal was 4.49 log2 enrichment (interaction score).
Still for that read-out and setting: the figure for “GGCUAGAACUAGUGGAUCCCCCGGCGCCCGGCGGCUCGAGCCCGGGUAAGUGUACAUAGUCUGCAUGCCGCCGGGCGCCAUGCCUGCAGGUCGACUCUAGAAAACAUG” is 3.02 log2 enrichment (interaction score); for “GGCUAGAACUAGUGGAUCCCCCGGCGCCCGGCGGCUCGAGCCCGGGUAAGUGUAUAUAGUCUGCAUGCCGCCGGGCGCCAUGCCUGCAGGUCGACUCUAGAAAACAUG” it is 5.89 log2 enrichment (interaction score).

The values are drawn from publication PMC8384837, “Expanding the binding specificity for RNA recognition by a PUF domain”.
